Screens (PubChem BioAssay)
The list is not random: actives were taken first. Their share in the collection is about 10%.
GLS inh = qHTS for Inhibitors of Glutaminase (GLS); Glutaminase kidney isoform, mitochondrial (Homo sapiens), O94925; GLS enzymatic activity, qHTS titration; Potency, µM (doses to about 45.5 µM), for the others: at the highest dose activity change, negative = inhibition, actives largely listed as inhibitors; 0.21% of 410,000 active; AID 624170, 2012; also: % is scaled to controls: 0 for no effect and ±100 for the full control effect
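Assay buffer: 45 mM KH2PO4 pH 8.2, 0.02% Tween-20. hKGA acts on L-glutamine (1 mM solution added); product glutamate is reported by an oxidase/peroxidase Amplex Red coupling, with fluorescence taken at baseline and 30 min.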
G9a inh = qHTS Assay for Inhibitors of Histone Lysine Methyltransferase G9a. Histone-lysine N-methyltransferase EHMT2 (Homo sapiens), Q96KQ7. G9a H3K9 monomethylation, AlphaScreen, 2 h. Potency, µM (top dose mostly 102 µM), without a hit: at the highest dose activity, negative = inhibition, most hits filed as inhibitors. 8.8% of 350,000 active; also: % is scaled to controls: 0 for no effect and ±100 for the full control effect; nearly all actives have a fitted effect of over 75% in size
Target sequence (Q96KQ7 913-1193 limits assumed): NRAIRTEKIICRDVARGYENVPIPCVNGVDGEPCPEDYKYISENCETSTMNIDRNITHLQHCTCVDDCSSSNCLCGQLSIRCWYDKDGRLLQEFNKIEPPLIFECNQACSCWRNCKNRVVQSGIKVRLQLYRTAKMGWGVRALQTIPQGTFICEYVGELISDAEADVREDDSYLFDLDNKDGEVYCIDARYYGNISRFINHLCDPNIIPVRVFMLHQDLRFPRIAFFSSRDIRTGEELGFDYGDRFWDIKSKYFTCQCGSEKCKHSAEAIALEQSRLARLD
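Methyltransferase reactions run at room temperature for 2 h (20 nM enzyme, 500 nM biotin-H3K9 peptide, 20 uM SAM) after a 15 min compound preincubation; product detected by AlphaScreen beads and anti-H3K9me1 antibody.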
JMJD2A Tudor inh = qHTS Assay for Inhibitors of JMJD2A-Tudor Domain | AlphaScreen JMJD2A-Tudor / H3K4me3 peptide binding | Potency, µM (highest dose often 114 µM), without a hit: at the top dose activity change, negative = inhibition, most hits filed as inhibitors | 4.4% of 390,000 active | Lysine-specific demethylase 4A (Homo sapiens), O75164; also: % is scaled to controls: 0 for no effect and ±100 for the full control effect; nearly all actives have a fitted effect of over 50% in size
BAZ2B inh = qHTS Assay for Inhibitors of BAZ2B | Bromodomain adjacent to zinc finger domain protein 2B (Homo sapiens), Q9UIF8 | AlphaScreen BAZ2B-H3K14Ac peptide displacement | Potency, µM (top dose mostly 114 µM), without a hit: at the top dose activity change, negative = inhibition, usual class: inhibitors | 4.4% of 360,000 active; also: % is scaled to controls: 0 for no effect and ±100 for the full control effect; nearly all actives have a fitted effect of over 60% in size
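Protein-peptide AlphaScreen: BAZ2B 50 nM, b-H3K14Ac 50 nM, 1x PBS pH 7.4 + 0.01% Tween-20. Preincubation 30 min RT; cpd 30 min RT (top 110 uM); beads 20 min RT, light-protected.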
HP1b chromo inh = HTS for Inhibitors of HP1-beta Chromodomain Interactions with Methylated Histone Tails | Chromobox protein homolog 1 (Homo sapiens), P83916 | AlphaScreen HP1-beta / biotin-H3K9me3 peptide binding | Potency, µM (series often up to 114 µM), inactives show at the top dose activity change, negative = inhibition, usual class: inhibitors | 0.56% of 390,000 active | AID 540317, 2011; also: nearly all actives have a fitted effect of over 70% in size
Target sequence (P83916 whole entry, looked up): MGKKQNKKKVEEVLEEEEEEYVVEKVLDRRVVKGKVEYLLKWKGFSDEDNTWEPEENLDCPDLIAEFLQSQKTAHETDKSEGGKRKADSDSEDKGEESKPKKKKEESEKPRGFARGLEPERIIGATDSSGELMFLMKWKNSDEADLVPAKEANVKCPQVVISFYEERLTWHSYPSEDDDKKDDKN
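AlphaScreen: HP1-beta (50 nM) preformed 30 min with biotin-H3(1-18)K9me3 peptide (50 nM) in PBS pH 7.4, 0.01% Tween-20. Compound added for 30 min at RT, then streptavidin donor/nickel chelate acceptor beads (10 ug/mL) for 30 min.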
* = called active by the depositor; u = inconclusive; x = no result given; [ ] = remark or other dose. Calls follow the shape of the dose curve; as a rule, active = well fitted curve in the direction sought with a large enough effect; inconclusive = small, poorly fitted or top-dose-only effect, or another doubt; inactive = no such curve, though single readings can be large; an effect the other way counts as inactive or inconclusive. Potency is read from the fitted curve at half-maximal effect.

SMILES	GLS inh	G9a inh	JMJD2A Tudor inh	BAZ2B inh	HP1b chromo inh
COC(=O)C1=C(C)N(Cc2cccnc2)C(=O)C1	-9%	14µM*	-20%	2%	32%
CCc1ccc(NC(=O)CSc2nc(N)c(NC(=O)c3ccc(F)c(F)c3)c(=O)[nH]2)cc1	7%	x	-5%	-1%	16%
O=C(NN1C(=O)/C(=C\c2cccnc2)SC1=S)C(c1ccccc1)c1ccccc1	8%	32µM*	u	-29%	u
CCC(=O)NCC(=O)OCC(=O)c1ccccc1	25µM*	-15%[59 µM]	u	-3%	u
Cc1nc2ccc(C(=O)O)cc2c2c1CC(CN)O2 (centres undefined)	-25%	79µM*	u	-11%	1%
Cn1cccc1C(=O)N1CCC2(CCN(C(=O)Nc3cccc(F)c3)CC2)CC1	x	-30%[12.7 µM]	x	x	x
COC(=O)c1ccc(CSc2ccc3nnc(-c4cccc(F)c4)n3n2)o1	-19%	18µM*	89µM*	-2%	u
Cc1ccc(-n2nc3c(c2NC(=O)CC(C)C)CS(=O)(=O)C3)cc1	0%	7%[59 µM]	-18%	-13%	17%[57 µM]
Cc1cc(S(=O)(=O)ON2C(=O)c3ccccc3C2=O)ccc1F	26%	7.1µM*	79µM*	-26%	u
Cc1cc(C(=O)COC(=O)c2ccc(CO)cc2)c(C)n1CC1COc2ccccc2O1 (centres undefined)	-8%	4µM*	-27%	u	1%
CCc1ccc(-c2nc(CS(=O)CC(=O)NCCc3ccccc3)c(C)o2)cc1 (centres undefined)	2%	79µM*	-21%	-10%	22%
CCOC(=O)c1c(N2C(=O)CC(Sc3ccccc3C(=O)O)C2=O)sc2c1CCCC2 (centres undefined)	0%	x	u	50µM*	8%
O=C(CN1C(=O)c2cccnc2Oc2ccc(Cl)cc21)Nc1cccc(C(F)(F)F)c1	2%	1%[59 µM]	-11%	-2%	39%
CC1CCN(C(=S)c2ccc([N+](=O)[O-])cc2)CC1	-16%	7.9µM*	-34%	u	u
Cc1ccc([N+](=O)[O-])c(NC(=O)COC(=O)C2CC3CCCC(C2)C3=O)c1C (centres undefined)	6%	79µM*	-17%	-18%	36%
Cc1ccc(C(=O)N2CCN(Cc3ccc4c(c3)OCO4)CC2)o1	7%	7%[59 µM]	-11%	10%	14%
Cc1cc(Nc2ccccc2O)nc(C)n1	27%	-11%[59 µM]	-17%	-12%	18%
C[C@H](CO)N1C[C@H](C)[C@@H](CN(C)C(=O)Nc2ccc(F)cc2)Oc2ncc(-c3ccc(F)cc3)cc2C1=O	-4%	x	x	x	x
Cc1c(O)nc(SCC(=O)Nc2cccc(C(F)(F)F)c2)n(-c2ccccc2)c1=O	11%	45µM*	-23%	-30%	-3%
O=C(NC(=S)Nc1ccc2c(c1)C(=O)c1ccccc1C2=O)c1ccc(F)cc1	x	u	x	0%	x
CCOC(=O)C1CCCN(C(=O)c2cccc(N3C(=O)c4ccccc4C3=O)c2)C1 (centres undefined)	-4%	22%[12.7 µM]	-15%	-3%	32%
Cc1nnc(SCC2=C(C(=O)O)N3C(=O)C(NC(=O)Cc4ccccc4)C3SC2)s1 (centres undefined)	-12%	u	-6%	u	35%
CC(C)(C)c1ccc(C(=O)NNc2cc(N3CCCCC3)nc(N3CCCCC3)n2)cc1	19%	-33%[59 µM]	u	10µM*	7.1µM*
COc1cc2cc3c(N)c(C(=O)NCc4ccco4)sc3nc2cc1OC	-13%	28µM*	-22%	-4%	30%
CC(=O)Nc1ccc(S(=O)(=O)Nc2cc([N+](=O)[O-])ccc2C)cc1	0%	u	10µM*	-18%	u
SMILES	GLS inh	G9a inh	JMJD2A Tudor inh	BAZ2B inh	HP1b chromo inh
Cc1cc(C)cc(OCC(=O)NCC2(N(C)C)CCCCC2)c1	16%	-27%[59 µM]	-7%	-7%	34%
COc1ccccc1NC(=O)CN1CCN(c2ccccc2OC)CC1	7%	-32%	-20%	-17%	34%
CCC(C)C(=O)OC1CCC=C2C=CC(C)C(CCC3CC(O)CC(=O)O3)C21 (centres undefined)	-6%	x	-19%	x	40%
Cc1oc2ccc(O)c(CN3CCCCCC3)c2c1C(=O)Nc1cccc(C(F)(F)F)c1	2%	-26%[59 µM]	-28%	u	-4%
CCN(CC)C(=O)C1CCCN(Cc2cccc(F)c2)C1 (centres undefined)	3%	u	3.2µM*	u	-46%
NS(=O)(=O)c1ccc(-c2ccc(/C=C3\NC(=S)NC3=O)o2)cc1	-8%	8.9µM*	25µM*	50µM*	u
CC(=O)NC(CC(=O)Nc1nc(-c2ccc(N(C)S(C)(=O)=O)cc2)cs1)c1ccccc1 (centres undefined)	0%	u	-14%	-4%	7%
O=C1CSC(=S)N1/N=C/c1cc(Br)ccc1O	x	10µM*	x	5µM*	x
CCCS(=O)(=O)c1ncc(Cl)c(C(=O)N2CCN(c3ccc(OC)cc3)CC2)n1	1%	11µM*	-16%	-3%	36%
O=S(=O)(c1ccccc1)N1CCC2(CCN(Cc3ccccc3)CC2)CC1	x	5%[12.7 µM]	x	x	x
CCOC(=O)CCCc1sc(N)nc1-c1[nH]c(=O)[nH]c1C	8%	4.5µM*	2.2µM*	6.3µM*	u
Cc1ccc(NC(=O)c2ccccc2)cc1	-23%	12%[12.7 µM]	-27%	-6%	4%
CC1=CC(C)(C)Nc2ccc(OC(=O)CN3C(=O)c4ccccc4C3=O)cc21	-16%	35µM*	u	18µM*	u
CC(C)c1ccccc1NC(=O)Nc1ccc(F)cc1F	2%	x	-4%	-2%	19%
COc1ccc(OCC2CCNCC2)cc1	-2%	50µM*	-20%	-23%	30%
CCOC(=O)c1c(NC(=O)C2CC2)sc2c1CC(C)(C)OC2	-3%	35µM*	10%	-23%	40%
CC(C)C(=O)NC(=S)N1CCc2ccccc21	16%	u	-16%	-6%	8%
C/C(N=Nc1nc2ccccc2s1)=N\Nc1ccccc1O	-8%	-48%	-24%[11.4 µM]	u	-32%
CCCc1cc(=O)[nH]c(/N=C(\N)Nc2ccccc2)n1	-1%	u	u	-24%	11%
CC1=C(C(=O)N2CCCCCC2)CC(CC(=O)NC2CC2)C(=O)N1Cc1ccccc1 (centres undefined)	0%	x	x	x	x
COc1cc2c(cc1OC)C(C)N(C(=O)Cn1ncc3c1-c1ccccc1OC3)CC2 (centres undefined)	18%	79µM*	-23%	-1%	31%
